The results in this text go back to PubChem BioAssay (NCI).

Molecules are shown by their SMILES. Compounds without any hit were thinned out: in the full panel of roughly 83,000, 20% have a hit.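 Negative percent growth values reflect cell death: -40 means 40% of the cells present at the start died, and -100 means all died.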 Values without a mark were called inactive. Calls of active or inactive are those of the source.

This test concerns OVCAR-3 ovarian. The experiment in a line: NCI-60 one-dose screen, 48 h (100 = growth as untreated, 0 = no growth, -100 = all killed). To be noted: 10 µM unless noted. As to the method: Growth inhibition of the OVCAR-3 human tumor cell line is measured as a screen for anti-cancer activity. Cells are grown in 96 well plates and exposed to the test compound for 48 hours. Compounds are tested at a single concentration, which is 10^-5 M for most compounds. The reported endpoint is percent growth (GI% or GIPRCNT), where numbers from 0 - 100% represent growth inhibition, and numbers from -100% - 0 represent cell death. For example, a value of 40 represents 60% growth inhibition. A value of 0 means no net growth occurred over the course of the experiment. A value of -40 indicates 40% of cells at the beginning of the experiment died by the end of the experiment. A value of -100 means all cells are dead at the end of the experiment.
NCI-60 Human Tumor Cell Lines Screen was performed using the standard one-dose NCI protocol, which is described in more detail at https://dtp.cancer.gov/discovery_development/nci-60/default.htm.
Compounds with GIPRCNT values below 10 were considered active. Activity score was based on GIPRCNT using the following formula: […]
Score is 0 for GIPRCNT values of 100 or above, 50 for GIPRCNT values of 0, and 100 for GIPRCNT values of -100.
As to `CC(=O)N1N=C(c2cccc(Nc3ccncc3)c2)CC1c1ccccc1` (stereo not given), the growth was 91.7%. On to `O=C1c2cccnc2C(=O)c2nc3cc(N4CCN(C5CC5)CC4)ccc3nc21`, for which the growth is -1.56% (active). Regarding `CC1(C)CN(c2cnc(C(=O)Nc3cc(F)cc4cccnc34)cn2)CCN1`, the growth was 10.6%. Then `CC(O)/C=C/C=C/C(O)CC/C=C/C(=O)NCC(C)(C)O` (stereo not given), with 115%. In the case of `CCc1c(Nc2ccc(C)cc2)[nH]c(N)nc1=S`, the growth is 119%.

Consider `Fc1ccc(C2CC(c3cccc(Nc4ccncc4)c3)=NN2c2cc(Cl)cc(Cl)c2)cc1` (stereo not given), for which the growth is 62.1%.

Consider `Cc1nc2sc(C(=O)Nc3ccccc3)c(N)c2cc1C(=O)c1ccc(C(F)(F)F)cc1`, for which the growth was 110%. Then `CCN1C(=O)N(CC)C2C1NN=c1s/c(=C3\C(=O)Nc4ccccc43)c(=O)n12` (stereo not given), with -12.8% (active). The same measure for `Cc1ccc(C2CC(c3cccc(Nc4ccncc4)c3)=NN2c2cc(Cl)cc(Cl)c2)cc1` (stereo not given): 61.7%; for `CCCCOc1ccc(/C=N/Nc2cc(C)nc3ccc(Cl)cc23)cc1`: -76.7% (active); for `COc1ccc(C(=O)c2cc3c(N)c(C(=O)Nc4cccc(Br)c4C)sc3nc2C)cc1`: -20.1% (active). The same measure for `COc1ccccc1OCC(=O)N1CCCCCC1`: 116%; for `CN1C(=O)N(C)[C@H]2NC(NN)=N[C@H]21`: 109%. On to `[2H]C1([2H])NC([2H])([2H])C([2H])([2H])N(c2ccc(Nc3ncc4cc(C(=O)N(C)C)n(C5CCCC5)c4n3)nc2)C1([2H])[2H]`, for which the growth was 107%. The same measure for `Cn1c(=O)c2[nH]c(CCCc3nc4c([nH]3)c(=O)n(C)c(=O)n4C)nc2n(C)c1=O`: 128%; for `Cn1c(COC(=O)NCCN2CCOCC2)nc2c(N3CCOCC3)nc(-c3ccccc3)nc21`: -86.5% (active); for `C/C(=C(/c1ccccc1)c1ccc(OCC(O)CN2CCOCC2)cc1)c1ccccc1` (stereo not given): 90.4%. Then `O=C1Nc2cc(-c3ccncc3)ccc2/C1=C/c1ccc[nH]1`, with 85.2%. The same measure for `COc1ccc(-c2nc(N/N=C/c3cccc(Br)c3)nc(N3CCOCC3)c2C#N)cc1`: 74.6%; for `N/C(=N\N=C\c1cc2ccccc2[nH]1)N/N=C/c1cc2ccccc2[nH]1`: 93.9%. Consider `O=[N+]([O-])c1cccc(-c2nc(-c3ccc(Cl)cc3Cl)cn2-c2ccccc2)c1`, for which the growth is -55.9% (active).

Take `O=CNc1cc(Cl)cc(Cl)c1`: the growth was 123%.

Turning to `CN1CCN(C(=O)OCc2nc3c(N4CCOCC4)nc(-c4ccccc4)nc3n2C)CC1`, the growth is -81.9% (active).

Consider `COc1ccc(-c2nc(N/N=C/c3c[nH]c4ccccc34)nc(N3CCOCC3)c2C#N)cc1`, for which the growth is 90.4%.

`CSc1nc(O)c(-c2ccccc2)c(=O)[nH]1`: the growth is 120%. Then `CCNC(=S)NNC(=O)c1cc2ccc1CCc1ccc(cc1)CC2`, with 98.6%.

On to `N/C(=N\N=C\c1cc2ccccc2s1)N/N=C/c1cc2ccccc2s1`, for which the growth is 107%. The same measure for `[O-][n+]1ccccc1CCN(O)CCc1cccc[n+]1[O-]`: 106%; for `COc1cccc(CCC(=O)c2cc3c(N)c(C(=O)Nc4cccc(Cl)c4C)sc3nc2C)c1`: -8.82% (active). The same measure for `COc1ccc(-c2nc3sccn3c2/C=C/C(=O)c2cc(OC)c(OC)c(OC)c2)cc1`: 53.7%; for `S=c1[nH]cccc1-c1nnc2n1Nc1nc3ccc(Cl)cc3cc1CS2`: 105%.

`CN1CCN(Cc2ccc(NC(=O)c3cncc(C#Cc4cnccc4C(F)(F)F)c3)cc2C(F)(F)F)CC1`: the growth is 105%. The same measure for `N#CSCC1CC(O)(c2ccccc2)C(c2ccccc2)C(c2ccc(F)cc2)O1` (stereo not given): -84.2% (active). Then `CCCNC(=O)Oc1ccc(/C(=C(\C)c2ccccc2)c2ccc(OCCN3CCCCC3)cc2)cc1`, with 75.6%; and `c1ccc(C2CC(c3cccc(Nc4ccncc4)c3)=NN2c2ccccc2)cc1` (stereo not given), with 78.3%.

For `FCc1nc2nc(Cl)c(Cl)nc2[nH]1`, the growth is 108%.

In the case of `CCCCCCN(C)Cc1ccc(OCCOc2ccc(CN(C)CCCCCC)cc2)cc1`, the growth was 44.9%. Then `Nc1ncc(C#Cc2cncc(NC(=O)c3cccc(C(F)(F)F)c3)c2)c2cccnc12`, with 84.6%; and `O=S(=O)(NCCCNc1nccc(-c2c(-c3ccc(F)c(O)c3)nc3sccn23)n1)c1ccc(F)cc1`, with 20.8%; and `Cc1cc2nc(-c3ccccc3)c(-c3ccccc3)nc2cc1C`, with 113%.
